Most compounds without a hit are left out; they make up all but 3.8% or so of the library.
HSF1 activator – increases HSF-1 driven luciferase reporter signal; 300,000 tested, 1.7% active; activation, % at 9 µM; NIH3T3-HGL HSF-1 luciferase reporter, MG132, 8 h; 100% = twice DMSO control signal;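 active = mean replicate activation of at least 50% with a set share of replicates each reaching 50%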;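 also: 0% = median of the neutral control wells and 100% = twice that signal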
HSP90 refold inh – blocks HSP90-mediated luciferase refolding in reticulocyte lysate. 290,000 tested, 0.91% active. AID 1789. Rabbit reticulocyte lysate, luciferase refolding luminescence, 3 h. inhibition, % at 5.6 µM;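 active = inhibition above the screen-wide mean plus 3 SD, computed separately per campaign, cut at about 16% in these data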;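 also: 0% = DMSO wells and 100% = 60 µM geldanamycin wells; inhibitors lower the luminescence because luciferase stays unfolded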
HSF1 inhib – HSF1 inhibition; AID 2098; activity change, negative = inhibition, % at 7.5 µM (by protocol); NIH3T3-HGL HSE-luciferase, MG132-induced, luminescence 8 h; stronger effect = lower value; 300,000 tested, 0.77% active;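 active = more than half of replicate wells show activity change below -50%, luminescence cut by over half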;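 also: luciferase reports HSF-1 transcriptional activity via heat shock element; 0% = median of DMSO wells and -100% = zero luminescence signal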
NALP1 yeast inh – blocks the NALP1 inflammasome reconstituted in yeast; S. cerevisiae NALP1/ASC/caspase-1 growth, X-gal OD620, 72 h; 280,000 tested, 0.61% active; inhibition, % at 10 µM; in the data active = inhibition mostly above about 24%, no sharp cut-off; inactive = mostly below about 32%
Hsp70 activator – switches on Hsp70 transcription | HeLa Hsp70 promoter luciferase reporter, luminescence; scaled: vehicle 0, proteasome-inhibitor control 100% | activation, % at 10 µM | 200,000 tested, 0.04% active | AID 1203;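 active = activation above the mean across all tested compounds plus 3 SD, cutoff set per campaign, cut at about 5.5% in these data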;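 also: 100% = MG132 at 30 µM as the positive control and 0% = DMSO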
pCIP destab – compounds decreasing mouse p/CIP protein stability | F442A p/CIP-EGFP cells, EGFP fluorescence, 16 h | decrease of EGFP signal, % at 10 µM | 290,000 tested, 0.01% active | AID 1984;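 active = EGFP signal decrease of at least 30% at 10 µM or well 3 SD below plate mean, unless failing retest; inactive = the rest, including hits failing retest or dose response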
* marks the source's active call; other numbers are inactive results; ? = inconclusive; · = no result shown.

SMILES	HSF1 activator	HSP90 refold inh	HSF1 inhib	NALP1 yeast inh	Hsp70 activator	pCIP destab
COc1ccc(C(=O)/C=C/c2ccc(N3CCCCC3)c([N+](=O)[O-])c2)c(OC)c1	68*	0	50	11	0	-8
O=C(Nc1cccc2cccnc12)c1ccccc1Cl	91*	·	50	·	·	·
Cc1nc2sccn2c(=O)c1S(=O)(=O)NCC1CCN(Cc2ccccc2Cl)CC1	15	0	2	27	·	8
CCOP1(=O)OCC2OC(n3cnc4c(N)ncnc43)C(O)C2O1 (stereo not drawn)	11	4	-11	·	·	-2
Nc1cc(C(F)(F)F)ccc1OCC1CCCO1 (stereo not drawn)	14	6	3	20	·	-8
Cc1ccc(NC(=O)C(C)c2cccc(C(=O)c3ccccc3)c2)cc1O (stereo not drawn)	-7	2	-8	14	0	-6
COc1ccccc1/C=C/C(=O)c1cc(Br)ccc1OC(=O)c1ccco1	103*	4	76	·	0	·
CCC(C)NC(=O)c1ccc(N2CC3CC(C2)c2cccc(=O)n2C3)c(NC(=O)c2ccc(Br)o2)c1 (stereo not drawn)	-6	-3	-9	15	·	-22
O=C(CCSc1ccc(Cl)cc1)N1CCCCCC1	107*	-3	75	13	0	-17
CCn1c(CNC(=O)Cc2ccc(OC)cc2)nnc1SCC(=O)c1ccc(Br)cc1	45	-4	22	2	0	-18
COc1cc(/C=C2\SC(=S)N(N3CCOCC3)C2=O)ccc1O	-5	2	-2	·	·	2
CN(C)S(=O)(=O)c1ccc(C(=O)NCCOc2ccccc2)cc1	?	3	27	-5	0	-9
COc1ccc(-c2noc(N3CCC(C(=O)NCCCN4CC(C)CC(C)C4)CC3)n2)cc1 (stereo not drawn)	-82	0	-77*	18	·	-1
CN(C)/C=C/c1c([N+](=O)[O-])c2ccc(O)cc2n1-c1ccccc1	-6	4	-1	16	·	-1
CC(C)c1ccc(C2CC(c3ccc(Br)cc3)=NN2C(N)=S)cc1 (stereo not drawn)	74*	-1	48	11	0	-5
CC(=O)c1ccc(N(C(=O)c2ccco2)C(C(=O)NC2CCCC2)c2ccc(N3CCOCC3)cc2)cc1 (stereo not drawn)	69*	2	35	5	1	-16
CC(C)Sc1nc2ccc(N3C(=O)C4CCCCC4C3=O)cc2s1 (stereo not drawn)	-55	-1	-40	23	0	-2
O=C(c1cc(COc2c(F)cccc2F)on1)N1C[C@H]2CC[C@H]1C2	56*	-1	29	21	·	6
COc1ccc(/C=N/N(C)C2=NCCN2)c(OC)c1OC	-90	-2	-86*	-22	·	-8
COC(=O)Nc1ccc(S(=O)(=O)Nc2cccc3ccccc23)cc1	68*	6	33	-13	0	-2
CCOc1ccc(NS(=O)(=O)c2ccc(C(=O)NCC(c3ccc(OC)cc3)N3CCOCC3)cc2)cc1 (stereo not drawn)	4	·	-2	·	·	·
Cc1ccc(C)c(NC(=O)CSc2nnc(CSc3nc(C)cc(C)n3)n2Cc2ccco2)c1	66*	6	15	-22	0	-12
COc1cccc(NC=C2C(=O)OC3(CCCCC3)OC2=O)c1	59*	7	28	17	0	-11
COc1ccccc1CCNS(=O)(=O)CCNC(=O)c1ccc2c(c1)OCO2	22	·	11	·	·	·
CCn1cc(C(=O)NN)c(=O)c2cc(F)c(N3CCCCC3)cc21	2	-1	4	1	·	-3
SMILES	HSF1 activator	HSP90 refold inh	HSF1 inhib	NALP1 yeast inh	Hsp70 activator	pCIP destab
c1coc(CNc2nc3ccccc3s2)c1	80*	12	30	21	·	8
CCOC(=O)c1ccc([N+](=O)[O-])c(CS(=O)(=O)c2ccc(Cl)cc2)c1	2	1	-7	7	·	-14
CC(=O)[C@]1(O)Cc2c(O)c3c(c(O)c2[C@@H](O[C@H]2C[C@H](N)[C@H](O)[C@H](C)O2)C1)C(=O)c1ccccc1C3=O	-79	·	-79*	·	·	·
c1coc(CSc2ncnc3c2oc2ccccc23)c1	66*	-1	29	·	·	14
COc1ccc(-c2nc3cc(C)ccn3c2NCc2ccc3c(c2)OCO3)cc1	55*	1	21	5	0	-26
O=C(O)CC1SC(=O)N(Cc2ccccc2)C1=O (stereo not drawn)	-92	1	-89*	7	0	-12
